Measured values reported in PubChem BioAssay (NCATS).
Inconclusive results are not listed. Active and inactive are the calls of the source. Calls come from the whole dose curve; as a rule, active = well fitted inhibition curve with a large enough effect; inconclusive = small, poorly fitted or top-dose-only effect; inactive = no such curve, though single readings can be large or run the other way.

Each compound was assayed against Retinal dehydrogenase 2 (Homo sapiens) (UniProt O94788) (assay: qHTS for Inhibitors of the Aldehyde Dehydrogenase Family (ALDH1A2) Confirmation screens (AID 2061314; note: nearly all actives have a fitted effect of over 65% in size; for activity, negative = inhibition: % is set by controls: 0 for no effect and ±100 for the full control effect)). Conditions: ALDH1A2 enzyme inhibition qHTS confirmation; series mostly up to 45.9 µM; activity, negative = inhibition: at the top concentration.
Potency is the fitted concentration of half-maximal effect.

| SMILES | outcome | Potency | activity, negative = inhibition |
| --- | --- | --- | --- |
| NC(=O)C1CCN(c2nc(-c3ccc(Cl)cc3)cs2)CC1 | inactive |  |  |
| COc1ccc([N+](=O)[O-])c(S(=O)(=O)c2ccccc2)n1 |  | 15.8 µM (active) |  |
| O=S(=O)(Nc1ccc(O)c2ncccc12)c1ccccc1F |  | 2.83 µM (active) |  |
| COc1ccc(C2Nc3ccccc3C(=O)N2Cc2ccccc2)cc1COc1ccccc1OC (centres undefined) |  | 8.96 µM (active) |  |
| Cc1ccc(S(=O)(=O)c2ccc([N+](=O)[O-])cn2)cc1 |  | 1.13 µM (active) |  |
| COc1ccc(C2Nc3ccccc3C(=O)N2Cc2ccccc2)cc1COc1ccc(C)cc1 (centres undefined) |  | 5.65 µM (active) |  |
| CCc1nc2c(sc3nc4c(cc32)COC(C)(C)C4)c(=O)n1Cc1ccco1 |  | 7.12 µM (active) |  |
| COc1cc2ncc(-c3ccccc3)nc2cc1OC |  |  | -12.3% (inactive) |
| COc1ccc([N+](=O)[O-])c(S(=O)(=O)c2ccc(Cl)cc2)n1 |  | 15.8 µM (active) |  |
| O=[S+]([O-])(NCC#CCSc1nnc(-c2cccc3ccccc23)o1)c1ccc(F)cc1 |  |  | -20% (inactive) |
| Cc1cc(C)nc(NC(=S)N2CCN(c3ccc4nsnc4c3)CC2)c1 |  | 6.34 µM (active) |  |
| CC(C)(C)OC(=O)NC1CCN(c2nc(-c3ccc(Br)cc3)cs2)CC1 |  |  | -19.9% (inactive) |
| O=C1Nc2ccccc2/C1=C\c1ccc(C(=O)O)cc1 |  |  | 0.57% (inactive) |
| COc1ccc(C2Nc3ccccc3C(=O)N2Cc2cccnc2)cc1COc1ccc(NC(C)=O)cc1 (centres undefined) |  | 10.1 µM (active) |  |
| Cc1cc(C)nc(NC(=S)N2CCN(c3cccc4ccncc34)CC2)c1 |  | 10.1 µM (active) |  |
| N#Cc1c(-c2cccc(O)c2)no[n+]1[O-] |  | 2.52 µM (active) |  |
| O=C(c1ccc(-c2cnc3c(O)cccc3c2)cc1)N1CCNCC1 |  |  | -17.5% (inactive) |
| NC(=O)C1CCN(c2nc(-c3ccc4occc(=O)c4c3)cs2)CC1 |  |  | -15.9% (inactive) |
| NC(=O)C1CCN(c2nc(-c3ccc4c(c3)OCCO4)cs2)CC1 | inactive |  |  |
| O=S(=O)(Nc1cc(O)cc2cccnc12)c1ccc(Cl)s1 |  | 2.01 µM (active) |  |

The compounds below were run against Retinaldehyde dehydrogenase 3 (Homo sapiens) (UniProt P47895) (assay: qHTS for Inhibitors of the Aldehyde Dehydrogenase Family (ALDH1A3) Primary screen (AID 2061315;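 for activity change, negative = inhibition: plate controls were DMSO vehicle for no effect and reference inhibitor for full effect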)). Conditions: ALDH inhibition qHTS; series mostly up to 56 µM; activity change, negative = inhibition: at the top concentration.

| SMILES | activity change, negative = inhibition | Potency |
| --- | --- | --- |
| NC(=O)C1CCN(c2nc(-c3ccc(Cl)cc3)cs2)CC1 | 11.3% (inactive) |  |
| COc1ccc(C2Nc3ccccc3C(=O)N2Cc2ccccc2)cc1COc1ccccc1OC (centres undefined) | -0.231% (inactive) |  |
| Cc1c(Cl)cccc1NS(=O)(=O)c1cc2c(cc1F)NC(=O)CC2 | -1.67% (inactive) |  |
| COc1ccc(C2Nc3ccccc3C(=O)N2Cc2ccccc2)cc1COc1ccc(C)cc1 (centres undefined) | 3.35% (inactive) |  |
| O=[S+]([O-])(NCC#CCSc1nnc(-c2cccc3ccccc23)o1)c1ccc(F)cc1 | 22.8% (inactive) |  |
| CC(C)(C)OC(=O)NC1CCN(c2nc(-c3ccc(Br)cc3)cs2)CC1 | 11% (inactive) |  |
| c1cn2cc(-c3ccc4cn[nH]c4c3)nc(Nc3ccc(N4CCOCC4)cc3)c2n1 | 12.8% (inactive) |  |
| CC(C)(C)Nc1nc(C#N)nc(Nc2ccccc2)n1 | 1.97% (inactive) |  |
| Cc1cc(C)nc(NC(=S)N2CCN(c3cncc4ccccc34)CC2)c1 | -20.4% (inactive) |  |
| CN(C)c1cccc(-c2csc(N3CCC(C(N)=O)CC3)n2)c1 | -17.1% (inactive) |  |
| O=C1CCc2cc(S(=O)(=O)Nc3cc(F)cc(Cl)c3)c(F)cc2N1 | 9.8% (inactive) |  |
| O=C1Nc2ccccc2/C1=C\c1ccc(C(=O)O)cc1 | 2.28% (inactive) |  |
| O=c1[nH]c(CN2CCOCC2)nc2sc3c(c12)CCC3 | -7.1% (inactive) |  |
| COc1ccc(C2Nc3ccccc3C(=O)N2Cc2cccnc2)cc1COc1ccc(NC(C)=O)cc1 (centres undefined) | -1.74% (inactive) |  |
| N#Cc1c(-c2cccc(O)c2)no[n+]1[O-] | -2.53% (inactive) |  |
| Cc1noc(C)c1-c1ccc2ncnc(NCc3ccc(F)cc3)c2c1 | -14.4% (inactive) |  |
| O=C(c1ccc(-c2cnc3c(O)cccc3c2)cc1)N1CCNCC1 | 17.9% (inactive) |  |
| N#CNC(=O)c1ccc(-n2cccc2/C=C2\NC(=O)N(CC(=O)Nc3cccc(F)c3)C2=O)cc1 | 17.2% (inactive) |  |
| Cc1ccc(-c2no[n+]([O-])c2C#N)cc1 | -1.36% (inactive) |  |
| Cc1nnc(CN(C)c2ncnc3ccc(-c4ccc5c(c4)OCO5)cc23)o1 | 0.327% (inactive) |  |
| O=C(O)CN1C(=O)N/C(=C\c2cccn2-c2ccc(P(=O)(O)O)cc2)C1=O | 22.6% (inactive) |  |
| COc1ccc(-c2csc(NC(=O)c3ccncc3NS(=O)(=O)c3ccc(C)cc3)n2)cc1 | 20.9% (inactive) |  |
| Cc1noc(C)c1N[S+](=O)([O-])c1ccc(NC(=O)Cc2ccc(Cl)c(Cl)c2)cc1 | -3.08% (inactive) |  |
| NC(=O)C1CCN(c2nc(-c3ccc4occc(=O)c4c3)cs2)CC1 | -3.46% (inactive) |  |
| NC(=O)C1CCN(c2nc(-c3ccc4c(c3)OCCO4)cs2)CC1 | -14.9% (inactive) |  |
| O=C(Nc1ncc([N+](=O)[O-])s1)c1ccccc1O |  | 2 µM (active) |
| CCOC(=O)c1c(-c2ccccc2)no[n+]1[O-] | -4.71% (inactive) |  |

The compounds below were run against Aldehyde dehydrogenase 1A1 (Homo sapiens) (UniProt P00352) (assay: qHTS for Inhibitors of the Aldehyde Dehydrogenase Family (ALDH1A1) Confirmatory screens (AID 2061316; note: nearly all actives have a fitted effect of over 65% in size; for activity change, negative = inhibition: % is set by controls: 0 for no effect and ±100 for the full control effect)). Conditions: ALDH inhibition qHTS; series mostly up to 47.3 µM; activity change, negative = inhibition: at the top concentration.

| SMILES | outcome | Potency | activity change, negative = inhibition |
| --- | --- | --- | --- |
| NC(=O)C1CCN(c2nc(-c3ccc(Cl)cc3)cs2)CC1 | inactive |  |  |
| COc1ccc([N+](=O)[O-])c(S(=O)(=O)c2ccccc2)n1 |  | 2.01 µM (active) |  |
| O=S(=O)(Nc1ccc(O)c2ncccc12)c1ccccc1F |  | 2.01 µM (active) |  |
| CCOC(=O)c1ccc(O)c2ncc(N3CCC(C(=N)N)CC3)cc12 |  |  | -22.6% (inactive) |
| O=S1(=O)CCN(Cc2cc(NCC3CCOCC3)c3[nH]c(-c4ccccc4)cc3c2)CC1 |  |  | -6.58% (inactive) |
| Cc1c(Cl)cccc1NS(=O)(=O)c1cc2c(cc1F)NC(=O)CC2 |  |  | -4.44% (inactive) |
| Cc1ccc(S(=O)(=O)c2ccc([N+](=O)[O-])cn2)cc1 |  | 0.634 µM (active) |  |
| CCc1nc2c(sc3nc4c(cc32)COC(C)(C)C4)c(=O)n1Cc1ccco1 |  | 0.634 µM (active) |  |
| COc1ccc([N+](=O)[O-])c(S(=O)(=O)c2ccc(Cl)cc2)n1 |  | 1.27 µM (active) |  |
| Cc1cc(C)nc(NC(=S)N2CCN(c3ccc4nsnc4c3)CC2)c1 |  | 1.79 µM (active) |  |
| CC(C)(C)OC(=O)NC1CCN(c2nc(-c3ccc(Br)cc3)cs2)CC1 |  |  | -1.68% (inactive) |
| c1cn2cc(-c3ccc4cn[nH]c4c3)nc(Nc3ccc(N4CCOCC4)cc3)c2n1 | inactive |  |  |
| CC(C)(C)Nc1nc(C#N)nc(Nc2ccccc2)n1 |  |  | -19.1% (inactive) |
| Cc1cc(C)nc(NC(=S)N2CCN(c3cncc4ccccc34)CC2)c1 |  | 5.65 µM (active) |  |
| CN(C)c1cccc(-c2csc(N3CCC(C(N)=O)CC3)n2)c1 |  | 11.3 µM (active) |  |
| O=C1CCc2cc(S(=O)(=O)Nc3cc(F)cc(Cl)c3)c(F)cc2N1 | inactive |  |  |
| O=C1Nc2ccccc2/C1=C\c1ccc(C(=O)O)cc1 |  |  | -39% (inactive) |
| O=c1[nH]c(CN2CCOCC2)nc2sc3c(c12)CCC3 |  |  | -11% (inactive) |
| Cc1cc(C)nc(NC(=S)N2CCN(c3cccc4ccncc34)CC2)c1 |  | 4 µM (active) |  |
| Cc1noc(C)c1-c1ccc2ncnc(NCc3ccc(F)cc3)c2c1 |  | 20.1 µM (active) |  |
| N#CNC(=O)c1ccc(-n2cccc2/C=C2\NC(=O)N(CC(=O)Nc3cccc(F)c3)C2=O)cc1 |  |  | -8% (inactive) |
| Cc1nnc(CN(C)c2ncnc3ccc(-c4ccc5c(c4)OCO5)cc23)o1 |  | 14.2 µM (active) |  |
| S=C(Nc1ccccn1)c1ccccn1 |  | 5.65 µM (active) |  |
| O=C(O)CN1C(=O)N/C(=C\c2cccn2-c2ccc(P(=O)(O)O)cc2)C1=O |  | 7.98 µM (active) |  |
| COc1ccc(-c2csc(NC(=O)c3ccncc3NS(=O)(=O)c3ccc(C)cc3)n2)cc1 |  | 22.5 µM (active) |  |
| CC(=O)c1ccc(N2CCN(S(=O)(=O)c3ccc4c(c3)n(C)c(=O)n4C)CC2)cc1 |  |  | -0.0343% (inactive) |
| O=S(=O)(Nc1cc(O)cc2cccnc12)c1ccc(Cl)s1 |  | 4 µM (active) |  |
